JMJD2A Tudor: qHTS Assay for Inhibitors of JMJD2A-Tudor Domain; Lysine-specific demethylase 4A (Homo sapiens), O75164; AlphaScreen JMJD2A-Tudor / H3K4me3 peptide binding; Potency, µM (titrated, usually from 114 µM), for inactives: at the highest dose activity change, negative = inhibition, usual class: inhibitors; actives 4.4% (n = 390,000); also: % is scaled to controls: 0 for no effect and ±100 for the full control effect; nearly all actives have a fitted effect of over 50% in size
BAZ2B inh: qHTS Assay for Inhibitors of BAZ2B; Potency, µM (series often up to 114 µM), for inactives: at the top dose activity change, negative = inhibition, usual class: inhibitors; AlphaScreen BAZ2B-H3K14Ac peptide displacement; Bromodomain adjacent to zinc finger domain protein 2B (Homo sapiens), Q9UIF8; AID 504333, 2011; actives 4.4% (n = 360,000); also: % is scaled to controls: 0 for no effect and ±100 for the full control effect; nearly all actives have a fitted effect of over 60% in size
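Multi-concentration screen (max 110 uM) measuring displacement of acetylated histone H3 peptide from BAZ2B by AlphaScreen, using 50 nM protein, 50 nM peptide and 10 ug/mL streptavidin donor plus Ni-chelate acceptor beads.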
HP1b chromo inh: HTS for Inhibitors of HP1-beta Chromodomain Interactions with Methylated Histone Tails. AID 540317, 2011. Chromobox protein homolog 1 (Homo sapiens), P83916. actives 0.56% (n = 390,000). AlphaScreen HP1-beta / biotin-H3K9me3 peptide binding. Potency, µM (series often up to 114 µM), inactives show at the highest dose activity change, negative = inhibition, most hits filed as inhibitors; also: nearly all actives have a fitted effect of over 70% in size
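Compound inhibition of the preformed complex between 50 nM HP1-beta and 50 nM biotinylated H3K9me3 peptide was read by AlphaScreen. Buffer was PBS pH 7.4 with 0.01% Tween-20. Incubations ran 30 min at room temperature, with 10 ug/mL donor/acceptor beads.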
PLK1 PBD block: qHTS for Inhibitors of PLK1-PDB (polo-like kinase 1 - polo-box domain): Primary Screen | Plk1 PBD binding of FITC phosphopeptide, fluorescence polarization | Potency, µM, for inactives: max response, negative = inhibition, most hits filed as inhibitors | actives 2.8% (n = 360,000) | AID 720504, 2013; also: series mostly up to about 57 µM; % is scaled to controls: 0 for no effect and ±100 for the full control effect; nearly all actives have a fitted effect of over 65% in size
Target sequence (P53350 whole entry, looked up, the tested form may be a part): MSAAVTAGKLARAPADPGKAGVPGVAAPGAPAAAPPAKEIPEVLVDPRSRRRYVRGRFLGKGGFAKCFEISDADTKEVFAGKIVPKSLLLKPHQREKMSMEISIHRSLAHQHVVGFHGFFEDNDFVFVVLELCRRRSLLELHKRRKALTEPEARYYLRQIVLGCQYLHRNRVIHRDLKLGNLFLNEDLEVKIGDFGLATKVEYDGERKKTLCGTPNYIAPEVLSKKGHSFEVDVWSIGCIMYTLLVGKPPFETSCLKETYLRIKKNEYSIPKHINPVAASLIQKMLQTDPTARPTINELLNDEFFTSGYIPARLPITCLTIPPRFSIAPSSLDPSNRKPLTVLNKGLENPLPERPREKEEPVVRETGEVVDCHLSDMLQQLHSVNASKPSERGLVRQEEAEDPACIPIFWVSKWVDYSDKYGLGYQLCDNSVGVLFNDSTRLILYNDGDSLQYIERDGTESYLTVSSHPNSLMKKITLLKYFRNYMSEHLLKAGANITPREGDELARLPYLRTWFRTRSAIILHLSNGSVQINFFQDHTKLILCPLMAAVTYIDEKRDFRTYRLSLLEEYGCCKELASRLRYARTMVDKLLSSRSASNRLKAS
Sfp PPTase inh: qHTS Assay for Inhibitors of Bacillus subtilis Sfp phosphopantetheinyl transferase (PPTase); Biochemical Sfp PPTase activity, qHTS; Potency, µM, for the others: largest response in the series, negative = inhibition, hits mostly inhibitors; AID 1490, 2009; 4'-phosphopantetheinyl transferase ffp (Bacillus subtilis), Q9F4F7; actives 3.5% (n = 310,000);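 also: the enzyme is Sfp with the accession as filed and its product quenches rhodamine fluorescence; 0% = enzyme reaction without inhibitor and -100% = no enzyme wells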
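Compounds were incubated with enzyme (final 15 nM) for 15 min at room temperature before substrate addition started the reaction. Fluorescence at 525 nm excitation, 598 nm emission was recorded immediately and after 30 minutes.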
G9a inh: qHTS Assay for Inhibitors of Histone Lysine Methyltransferase G9a; G9a H3K9 monomethylation, AlphaScreen, 2 h; Potency, µM (doses to about 102 µM), without a hit: top-dose activity, negative = inhibition, most hits filed as inhibitors; actives 8.8% (n = 350,000); AID 504332, 2011; also: % is scaled to controls: 0 for no effect and ±100 for the full control effect; nearly all actives have a fitted effect of over 75% in size
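Compounds were preincubated with 20 nM G9a for 15 min, after which biotinylated H3K9 peptide (500 nM) and SAM (20 uM) started a 2 h room-temperature reaction. Monomethylated product was quantified by antibody-based AlphaScreen chemiluminescence.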
Active calls of the source: *; ? = inconclusive; . = no result given; ! = a repeat was not active; [ ] = another dose, or the depositor's remark. Most compounds without a hit are left out; they make up all but 12% or so of the library. Calls follow the shape of the dose curve; as a rule, active = well fitted curve in the direction sought with a large enough effect; inconclusive = small, poorly fitted or top-dose-only effect, or another doubt; inactive = no such curve, though single readings can be large; an effect the other way counts as inactive or inconclusive. Potency is read from the fitted curve at half-maximal effect.

SMILES	JMJD2A Tudor	BAZ2B inh	HP1b chromo inh	PLK1 PBD block	Sfp PPTase inh	G9a inh
Cn1cccc1Cc1nnc(SCC(=O)NC2CCCCC2)n1-c1ccc(F)cc1	-34.3%	-0.3%	14.5%	-6.3%	-18.7%	?
O=C(NCC(=O)N(Cc1cccs1)C(C(=O)NC1CCCC1)c1ccncc1)c1ccco1 (centres undefined)	0.6%	?	26.6%	-7.4%	25.1µM*	?
Cc1ccc(NS(=O)(=O)c2ccc(Br)cc2)nc1	-5.6%	-5.7%	32.8%	-23.1%	5.7%	0.1%
O=C(O)c1n[nH]c2c1CCCCC2	?	50.1µM*	3.4%	2.9%	-29.1%	10µM*
CSc1nc(NCC(C)C)c2c3c(sc2n1)CN(C)CC3	-20.0%	1.0%	48.5%	-13.3%	7.8%	-38.7%[59 µM]
COC(=O)c1ccc(OCC(O)Cn2cnc3cc(C)c(C)cc32)cc1 (centres undefined)	?	-16.6%	10.8%	.	.	8.9%[59 µM]
COc1ccccc1CNC(=O)CN(C)CC(=O)Nc1ccccc1Br	-1.4%	.	37.9%	4.1%	.	.
Cc1c(C(=O)NCc2ccccc2)sc2nc3n(c(=O)c12)CCCCC3	?	?	33.2%	.	.	10µM*
CCNc1ncc2nc(-c3ccccc3)c(=O)n(CCOC)c2n1	.	.	.	.	5.3%	1.4%[0.501 µM]
Clc1cc(Br)ccc1OCCOCCN1CCCC1	31.6µM*	?	?	-2.4%	-9.4%	39.8µM*
CN(C)c1ccc2cc(S(=O)(=O)O)cc(O)c2c1	50.1µM*	.	?	?	.	.
COC(=O)C1(Cc2ccccc2)C2c3cc(C(=O)N4CCCC4)n(Cc4ccc(OC(F)(F)F)cc4)c3CC2CN1C(=O)c1ccccc1 (centres undefined)	.	.	.	.	-3.8%	.
O=C(O)[C@H](CSCc1ccccc1)NS(=O)(=O)c1ccc(F)cc1	?	-4.6%	5.2%	-17.1%	-15.4%	10µM*
COC(=O)C1=C(C)N(C2CCCCC2)C(=O)/C1=C\c1cccs1	?	3.16µM*	-32.9%	0.8%	11.9%	3.16µM*
Cc1ccc2c(c1)-c1c(cnn1CC(=O)NC(C)CCc1ccco1)CO2 (centres undefined)	-28.5%	-32.2%	2.9%	-11.6%	?	44.7µM*
Cc1ccc(NC(=S)NC(=O)c2ccc(Br)o2)c(C)c1	-9.1%	-29.5%	10.7%	-3.1%	25.0%	?
COc1ccccc1-c1nc2c(c(SCC(=O)Nc3ccccc3F)n1)Cc1c(CO)cnc(C)c1O2	-14.3%	-17.4%	36.0%	.	.	-42.6%[59 µM]
Nc1cccc2cc(S(=O)(=O)O)ccc12	50.1µM*	.	-8.1%[57 µM]	?	.	.
CCCCN1C(=O)C(CC(=O)NC2CCCC2)CC(C(=O)N2CCOCC2)=C1C (centres undefined)	.	.	.	5.6%	.	.
CCO[C@H]1OC(C(N)=O)=C[C@@H](C(C)(C)C)[C@@H]1CCCO	-7.1%	.	34.9%	-12.5%	.	.
c1cncc(CNc2cc(-c3ccoc3)ncn2)c1	.	.	.	.	56.2µM*	-24.5%[0.501 µM]
COc1ccc(-c2ccc3c(N)c(C(=O)Nc4ccc(C)cc4C)sc3n2)cc1OC	-14.4%	-13.2%	43.5%	.	.	?
Cc1ccc(-c2c(CN3CCN(c4cccc(C(F)(F)F)c4)CC3)csc2C)cc1	-7.3%	-37.3%	22.6%	.	.	-5.1%[59 µM]
CCc1c(C)sc(NC(=O)Cn2nc(C)c([N+](=O)[O-])c2C)c1C(N)=O	-18.8%	-30.6%	?	5.97µM*	11.2µM*	3.55µM*
O=C1c2ccccc2C(=O)C2OC12 (centres undefined)	.	-14.4%	.	.	?	8.91µM*
SMILES	JMJD2A Tudor	BAZ2B inh	HP1b chromo inh	PLK1 PBD block	Sfp PPTase inh	G9a inh
CCOC(=O)CNc1ccc2c(c1)OCO2	-33.6%	?	-13.4%	-10.5%	20µM*	?
Cc1cc(C)cc(NC(=O)C(OC(=O)C2=COCCO2)c2ccccc2)c1 (centres undefined)	-14.1%	-36.1%	14.1%	-3.3%	-1.8%	25.1µM*
Cc1cc(N2CCCC2)nc2ccc(NC(=S)NC(C)C)cc12	-28.5%	-21.3%	12.7%	?	-7.3%	?
O=C(c1ccc2c(=O)n(Cc3ccco3)c(=S)[nH]c2c1)N1CCN(Cc2ccccc2)CC1	-26.1%	0.5%	5.7%	-5.2%	9.2%	-4.0%[59 µM]
CCc1ccc(/C=C2/SC(=S)N(CCC(=O)Nc3ccc(C(=O)O)cc3)C2=O)cc1	.	?	.	.	-29.3%	91.2%
Cc1ccc(/C=C2\C(=O)ON=C2c2ccccc2)o1	-33.6%	-19.7%	?	?	15.2%	-12.6%
CC(=O)N1CCC(=NNc2nc3ccccc3[nH]2)CC1	25.1µM*	28.2µM*	?	-14.0%	-59.5%	44.7µM*
N#Cc1cc(Sc2ccccn2)c(Sc2ccccn2)cc1C#N	-17.5%	2.1%	14.2%	?	-12.3%	31.6µM*
O=C(Nc1nnc(S(=O)(=O)N2CCCC2)s1)c1ccccc1Cl	?	5.01µM*!	36.8%	-3.0%	13.3%	?
COc1ccc(C2/C(=C(\O)c3ccc4c(c3)OCCO4)C(=O)C(=O)N2Cc2cccnc2)cc1OC (centres undefined)	-22.8%	-29.9%	8.6%	-7.0%	4.2%	?
Cc1cc2c(cc1S(=O)(=O)N1CCOCC1)NC(=O)CO2	-5.6%	7.2%	19.5%	-6.0%	5.1%	-5.5%[59 µM]
O=C(NNS(=O)(=O)c1ccc(Cl)cc1)c1sccc1-n1cccc1	12.6µM*	-35.6%	-4.3%	-10.2%	4.8%	?
CCC(C)(C)C1CCC(=NNc2nc3ccccc3[nH]2)CC1 (centres undefined)	-35.5%	?	17.9%	-21.4%	-39.3%	?
CCN1C(=O)/C(=C\C=C2/C=CC=CN2CC)SC1=S	?	22.4µM*	39.8µM*	12.3%	?	10µM*
COc1ccc(-c2ccc(NS(=O)(=O)c3ccc(C(C)=O)cc3)cc2)nn1	-13.4%	-2.3%	11.6%[57 µM]	.	.	11.7%[59 µM]

Source: PubChem (National Center for Advancing Translational Sciences (NCATS))
